# From PubChem BioAssay (Tox21)
# Inconclusive results are not listed. A call without a number means that no potency is given here. Some structures have more than one record in an assay (separate samples or runs), and their calls can disagree. Calls of active or inactive are those of the source. Unless noted, calls come from the whole dose curve; as a rule, active = well fitted curve in the direction sought with a large enough effect in the repeat runs; inconclusive = weak or mixed curves; inactive = flat fitted curve, though single readings scatter. Starred links: 1 amine or outer side, 2 acyl side, 3 side chain; linkers in the order of their positions; H or OH if unused. Positions of bridges follow the written chain, without caps; N, C: chain ends. Non-standard residues stand in square brackets, D forms with d. Residues, ends and D or L forms follow the SMILES beside them. Chains are numbered I, II in the order given. Actinocin(9to1) = Cc1c2oc3c(C)ccc(C(=O)[*:1])c3nc-2c(C(=O)[*:2])c(N)c1=O; NMeV = CN[C@H](C(=O)O)C(C)C; Sar = CNCC(=O)O
# Legend:
# [1] = qHTS assay to test for compound auto fluorescence at 535 nm (green) in HEK293 cells (AID 720680)
# [2] = qHTS assay to test for compound auto fluorescence at 535 nm (green) in HEK293 cell free culture (AID 720682)
# How it was run: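 Cell-free medium (DMEM, 10% FBS) receives compound or DMSO by pintool. Plate read directly at Ex 485/Em 535 nm. Signal converted to fluorescein equivalency.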
# [3] = qHTS assay to test for compound auto fluorescence at 590 nm (red) in HEK293 cell free culture (AID 720683)
# How it was run: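 Tox21 10K library compounds were pinned into cell-free DMEM with 10% FBS and fluorescence was read at excitation 540 nm. Activity is expressed as Rose Bengal sodium equivalency.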
# [4] = qHTS assay to test for compound auto fluorescence at 590 nm (red) in HepG2 cell free culture (AID 720684)
# How it was run: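 Readout: intrinsic compound fluorescence at 590 nm emission after 540 nm excitation, scaled to Rose Bengal sodium. Matrix was cell-free MEM with 10% FBS; DMSO vehicle wells served as control.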
# [5] = qHTS assay to test for compound auto fluorescence at 460 nm (blue) in HepG2 cell free culture (AID 720685)
# How it was run: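 Cell-free plates of MEM plus 10% FBS received 23 nL compound or DMSO vehicle; blue-channel (405/460 nm) intensity scored against triamterene as reference fluorophore.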
# [6] = qHTS assay to test for compound auto fluorescence at 535 nm (green) in HepG2 cell free culture (AID 720686)
# [7] = qHTS assay to test for compound auto fluorescence at 460 nm (blue) in HepG2 cells (AID 720687)
# How it was run: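 Cells (2,000/well in MEM with 10% FBS) attached overnight at 37 C, then were exposed to compound or DMSO for 1 hr at 37 C, 5% CO2. Fluorescence read at Ex/Em 405/460 nm, expressed as triamterene-equivalent signal.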
# [8] = biological target: Glucocorticoid receptor (Homo sapiens) (UniProt P04150); assay: qHTS assay to identify small molecule agonists of the glucocorticoid receptor (GR) signaling pathway (AID 720691; active = well fitted activation curve with a large enough effect in the signal ratio in the repeat runs, not every such curve was filed as active; the % refers to the signal ratio; note: potency is the fitted concentration of half-maximal effect)
# How it was run: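 Measures GR pathway activation through a GRE-beta-lactamase reporter stably integrated in HeLa cells, with 18 h compound treatment at 37 C and fluorescence detection using a FRET substrate.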
# [9] = biological target: Glucocorticoid receptor (Homo sapiens) (UniProt P04150); assay: qHTS assay to identify small molecule antagonists of the glucocorticoid receptor (GR) signaling pathway (AID 720692; active = well fitted inhibition curve with a large enough effect in the signal ratio in the repeat runs, not every such curve was filed as active; the % refers to the signal ratio)
# How it was run: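 Tox21 10K library screened in concentration-response for blockade of dexamethasone (5 nM final)-induced GRE-bla reporter activity in HeLa cells; 18 h treatment, fluorescence read.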
# [10] = qHTS assay to test for compound auto fluorescence at 460 nm (blue) in HEK293 cell free culture (AID 720681)
# How it was run: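 Test compounds were pinned into cell-free culture medium (DMEM with 10% FBS) and fluorescence was read directly at Ex/Em 405/460 nm. Signals were expressed as fluorescence equivalents of triamterene, with DMSO vehicle as control.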
# Glucocorticoid receptor (Homo sapiens), sequence (P04150 whole entry, looked up): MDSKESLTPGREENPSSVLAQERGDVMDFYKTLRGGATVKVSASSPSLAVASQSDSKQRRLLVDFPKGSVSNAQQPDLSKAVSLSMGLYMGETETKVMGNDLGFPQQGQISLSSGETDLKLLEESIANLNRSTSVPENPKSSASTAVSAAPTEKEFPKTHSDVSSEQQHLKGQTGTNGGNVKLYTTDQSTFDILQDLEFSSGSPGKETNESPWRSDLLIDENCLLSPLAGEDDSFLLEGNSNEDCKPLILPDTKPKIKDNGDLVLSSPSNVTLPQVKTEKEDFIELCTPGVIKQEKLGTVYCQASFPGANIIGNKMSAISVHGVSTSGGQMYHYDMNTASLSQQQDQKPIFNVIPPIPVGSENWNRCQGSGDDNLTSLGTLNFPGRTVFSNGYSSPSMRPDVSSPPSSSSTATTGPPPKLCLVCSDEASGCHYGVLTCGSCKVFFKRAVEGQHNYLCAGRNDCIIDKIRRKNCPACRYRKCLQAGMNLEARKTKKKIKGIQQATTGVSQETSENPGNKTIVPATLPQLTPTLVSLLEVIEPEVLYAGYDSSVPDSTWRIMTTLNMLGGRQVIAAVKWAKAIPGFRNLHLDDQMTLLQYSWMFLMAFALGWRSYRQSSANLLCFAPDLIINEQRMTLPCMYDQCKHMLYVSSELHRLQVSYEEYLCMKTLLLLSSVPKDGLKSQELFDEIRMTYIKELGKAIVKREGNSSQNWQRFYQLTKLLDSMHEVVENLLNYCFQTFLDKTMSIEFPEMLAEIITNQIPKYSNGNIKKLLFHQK
smiles,measurement,setting,value
CCCCN(CCO)CCCC,Potency,[1],inactive
same,Potency,[2],inactive
same,outcome,[3],inactive
same,outcome,[4],inactive
same,Potency,[5],inactive
same,Potency,[6],inactive
same,Potency,[7],inactive
Cc1occc(=O)c1OC(=O)C(C)C,Potency,[1],inactive
same,Potency,[2],inactive
same,outcome,[3],inactive
same,outcome,[4],inactive
same,Potency,[5],inactive
same,Potency,[6],inactive
same,Potency,[7],inactive
same,Potency,[8],inactive
same,Potency,[9],inactive
O=C(Nc1ccccc1SSc1ccccc1NC(=O)c1ccccc1)c1ccccc1,Potency,[1],inactive
same,Potency,[2],inactive
same,outcome,[3],inactive
same,outcome,[4],inactive
same,Potency,[5],inactive
same,Potency,[6],inactive
same,Potency,[7],inactive
NC12CC3CC(CC(C3)C1)C2,Potency,[1],inactive
same,Potency,[10],inactive
same,Potency,[2],inactive
same,outcome,[3],inactive
same,outcome,[4],inactive
same,Potency,[5],inactive
same,Potency,[6],inactive
same,Potency,[7],inactive
same,Potency,[8],inactive
same,Potency,[9],inactive
c1ccc2c(c1)CCCC2C1=NCCN1 (stereo unspecified),Potency,[1],inactive
same,Potency,[2],inactive
same,outcome,[3],inactive
same,outcome,[4],inactive
same,Potency,[5],inactive
same,Potency,[6],inactive
same,Potency,[7],inactive
"Cc1c2oc3c(C)ccc(C(=O)N[C@@H]4C(=O)N[C@H](C(C)C)C(=O)N5CCC[C@H]5C(=O)N(C)CC(=O)N(C)[C@@H](C(C)C)C(=O)O[C@@H]4C)c3nc-2c(C(=O)N[C@@H]2C(=O)N[C@H](C(C)C)C(=O)N3CCC[C@H]3C(=O)N(C)CC(=O)N(C)[C@@H](C(C)C)C(=O)O[C@@H]2C)c(N)c1=O (I: T[dV]P[Sar][NMeV] / II: T[dV]P[Sar][NMeV]; ester I:1-I:C, II:1-II:C; linker I:N-II:N via Actinocin(9to1))",Potency,[1],inactive
same,Potency,[2],inactive
same,outcome,[3],inactive
same,outcome,[4],inactive
same,Potency,[5],inactive
same,Potency,[6],inactive
same,Potency,[7],inactive
CCN(CC)C(=S)SSC(=S)N(CC)CC,Potency,[1],inactive
same,Potency,[2],inactive
same,outcome,[3],inactive
same,outcome,[4],inactive
same,Potency,[5],inactive
same,Potency,[6],inactive
same,Potency,[7],inactive
same,Potency,[8],inactive
same,Potency,[9],inactive
CCc1cc(C(C)(C)C)c(O)c(C(C)(C)C)c1,Potency,[2],inactive
same,outcome,[3],inactive
same,outcome,[4],inactive
same,Potency,[5],inactive
same,Potency,[6],inactive
same,Potency,[7],inactive
same,Potency,[8],inactive
same,Potency,[9],inactive
NCCCCCC(=O)O,"fluorescence, % of fluorescent control",[10],0.0269% [at 18.6 µM] (inactive)
same,activity change,[2],"0.0558% [at 18.6 µM, stronger effect = higher value] (inactive)"
same,"fluorescence, % of fluorescent control",[3],-0.0259% [at 18.6 µM] (inactive)
same,"fluorescence, % of Rose Bengal",[4],0.496% [at 18.6 µM] (inactive)
same,"fluorescence, % of fluorescent control",[5],0.0102% [at 18.6 µM] (inactive)
same,"fluorescence, % of fluorescein control",[6],-0.0066% [at 18.6 µM] (inactive)
same,"fluorescence, % of fluorescent control",[7],-0.0854% [at 18.6 µM] (inactive)
same,Potency,[8],inactive
Cc1ccc(S(=O)(=O)Oc2ccc(N=Nc3ccc(-c4ccc(N=Nc5c(O)ccc6cc(S(=O)(=O)O)cc(S(=O)(=O)O)c56)c(C)c4)cc3C)cc2)cc1,Potency,[2],inactive
same,outcome,[3],inactive
same,outcome,[4],inactive
same,Potency,[5],inactive
same,Potency,[6],inactive
same,Potency,[7],inactive
same,Potency,[8],inactive
O=C(Cl)c1cccc(C(=O)Cl)c1,Potency,[2],inactive
same,outcome,[3],inactive
same,outcome,[4],inactive
same,Potency,[5],inactive
same,Potency,[6],inactive
same,Potency,[7],inactive
same,Potency,[8],inactive
CNCCC(Oc1ccc(C(F)(F)F)cc1)c1ccccc1 (stereo unspecified),Potency,[10],inactive
same,Potency,[2],inactive
same,outcome,[3],inactive
same,outcome,[4],inactive
same,Potency,[5],inactive
same,Potency,[6],inactive
same,Potency,[7],inactive
same,Potency,[8],inactive
C/C=C/c1ccc(OCC)c(O)c1,Potency,[10],inactive
same,Potency,[2],inactive
same,outcome,[3],inactive
same,outcome,[4],inactive
same,Potency,[5],inactive
same,Potency,[6],inactive
same,Potency,[7],inactive
same,Potency,[8],inactive
COc1ccc(COC(C)=O)cc1,Potency,[2],inactive
same,outcome,[3],inactive
same,outcome,[4],inactive
same,Potency,[5],inactive
same,Potency,[6],inactive
same,Potency,[7],inactive
O=C(O)c1cccc(C(=O)O)c1,Potency,[10],inactive
same,Potency,[2],inactive
same,outcome,[3],inactive
same,outcome,[4],inactive
same,Potency,[5],inactive
same,Potency,[6],inactive
same,Potency,[7],inactive
same,Potency,[8],inactive
c1cc(C(c2ccc(OCC3CO3)cc2)C(c2ccc(OCC3CO3)cc2)c2ccc(OCC3CO3)cc2)ccc1OCC1CO1 (stereo unspecified),Potency,[10],inactive
same,Potency,[2],inactive
same,outcome,[3],inactive
same,outcome,[4],inactive
same,Potency,[5],inactive
same,Potency,[6],inactive
same,Potency,[8],inactive
CCC(C)(C)C(=O)O[C@H]1C[C@@H](C)C=C2C=C[C@H](C)[C@H](CC[C@@H]3C[C@@H](O)CC(=O)O3)[C@H]21,Potency,[10],inactive
same,Potency,[2],inactive
same,outcome,[3],inactive
same,outcome,[4],inactive
same,Potency,[5],inactive
same,Potency,[6],inactive
same,Potency,[7],inactive
same,Potency,[8],6.44 µM (active) and inactive
